Pol kappa inh-1 = qHTS for Inhibitors of Polymerase Kappa | purified Pol kappa, fluorescent DNA synthesis assay, 10 min | DNA polymerase kappa (Homo sapiens), Q9UBT6 | 400,000 tested, 0.53% active | Potency, µM (doses to about 107 µM), usual class: inhibitors
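Kinetic fluorescence readout at 0 and 10 min followed reaction start with substrate at 50 nM final. Beforehand, enzyme (10 nM Pol kappa) stood 15 min with compound at room temperature; buffer-only wells were negative controls.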
PI5P4K alpha inh = qHTS for Inhibitors of phosphatidylinositol 5-phosphate 4-kinase (PI5P4K). 330,000 tested, 1.2% active. PI5P4Kalpha enzyme, ADP-Glo luminescence, 60 min; stronger effect = lower value. max response, %; active = max response of -50% or lower; inconclusive = between -30% and -50%; inactive = -30% or higher; also: value at the top dose of about 77 µM
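PI5P4Kalpha ADP-Glo assay; 5 microM ATP final; 60 min RT reaction; HEPES pH 7.4/EGTA/CHAPS, 5% DMSO; controls lacking substrate or enzyme; luminescent end-point.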
WRN helicase inh = qHTS for Inhibitors of WRN Helicase; 360,000 tested, 0.46% active; Potency, µM (top dose mostly 114 µM), most hits filed as inhibitors; WRN helicase unwinding, fluorescent forked duplex, kinetic; Bifunctional 3'-5' exonuclease/ATP-dependent helicase WRN (Homo sapiens), Q14191; also: nearly all actives have a fitted effect of over 55% in size
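Kinetic fluorescence helicase assay: unwinding of a quenched forked DNA duplex (100 nM final) with 2 mM ATP final raises red fluorescence (525/598 nm). Compounds sat 15 min at room temperature with 20 nM WRN beforehand.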
Pol iota inh = qHTS for Inhibitors of Polymerase Iota. Pol iota fluorescent replication assay, 10 min. 390,000 tested, 1% active. AID 588590, 2011. DNA polymerase iota (Homo sapiens), Q9UNA4. Potency, µM (titrated, usually from 115 µM), actives largely listed as inhibitors
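Fluorescent replication assay read twice, at 0 min and 10 min after adding 50 nM (final) substrate. Enzyme (10 nM) and compounds were first incubated 15 min at room temperature; enzyme-free buffer wells were negative controls.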
Pol beta inh = qHTS Assay for Inhibitors of DNA Polymerase Beta; P06746; Pol beta primer extension/strand displacement, fluorescence kinetic; Potency, µM (series often up to 114 µM), hits mostly inhibitors; 340,000 tested, 1.3% active
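Enzyme-only controls used 10 nM Pol beta; buffer lacking enzyme served as negative control. Compound preincubated 15 min, then 50 nM substrate added; 0 and 10 min reads at room temperature.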
Pol eta inh-1 = qHTS for Inhibitors of Polymerase Eta; Potency, µM (series often up to 114 µM), hits mostly inhibitors; 390,000 tested, 1.2% active; recombinant Pol eta, fluorescent DNA replication assay
Target sequence (Q9Y253 whole entry, looked up): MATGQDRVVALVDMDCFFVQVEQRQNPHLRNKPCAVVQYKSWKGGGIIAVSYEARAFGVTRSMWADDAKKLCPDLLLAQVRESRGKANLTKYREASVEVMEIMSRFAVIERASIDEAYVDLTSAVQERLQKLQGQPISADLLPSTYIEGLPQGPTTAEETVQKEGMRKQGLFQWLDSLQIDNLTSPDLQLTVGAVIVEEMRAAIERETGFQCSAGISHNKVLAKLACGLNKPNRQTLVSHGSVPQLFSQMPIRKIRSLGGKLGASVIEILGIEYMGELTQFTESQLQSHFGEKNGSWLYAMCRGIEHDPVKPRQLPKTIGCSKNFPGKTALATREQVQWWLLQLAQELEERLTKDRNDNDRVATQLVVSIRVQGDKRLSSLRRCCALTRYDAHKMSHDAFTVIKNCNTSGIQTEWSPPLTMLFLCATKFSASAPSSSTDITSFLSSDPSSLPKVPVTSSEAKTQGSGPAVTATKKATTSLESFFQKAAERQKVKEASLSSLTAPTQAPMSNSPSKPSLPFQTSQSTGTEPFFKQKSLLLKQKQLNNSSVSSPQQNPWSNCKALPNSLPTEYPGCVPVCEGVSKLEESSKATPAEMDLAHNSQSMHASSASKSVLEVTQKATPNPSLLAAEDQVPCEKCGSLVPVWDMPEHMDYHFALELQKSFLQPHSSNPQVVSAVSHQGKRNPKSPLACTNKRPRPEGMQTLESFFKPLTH
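Pol eta at 10 nM preincubated with compounds 15 min at room temperature; reaction started with fluorescent substrate (50 nM final) and read kinetically at 0 and 10 min.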
GALK inh confirm = Confirmation Assay for Inhibitors of Human Galactokinase (GALK); 150 tested, 70% active; Potency, µM (series often up to 115 µM), usual class: inhibitors; purified GALK, Kinase-Glo ATP depletion luminescence; shares compounds with Pol eta inh-1
Redox cycling = Confirmatory Assay for Inhibitors of Human Galactokinase (GALK): Phenol-HRP redox assay counterscreen. shares compounds with Pol eta inh-1. Phenol red-HRP H2O2 redox cycling, absorbance 600 nm. Potency, µM (doses to about 115 µM), usual class: inhibitors. 150 tested, 40% active
HEK293 tox = Secondary Assay for Inhibitors of Human Galactokinase (GALK): HEK-293 Cell Viability Assay; 170 tested, 10% active; Potency, µM (highest dose often 46.1 µM), hits mostly inhibitors; HEK-293 viability, ATP luminescence (CellTiter-Glo), 24/48 h; shares compounds with Pol eta inh-1
Pol kappa inh-2 = qHTS for Inhibitors of Polymerase Kappa: Confirmatory Assay for Cherry-picked Compounds | shares compounds with Pol eta inh-1 | purified Pol-kappa, fluorescent strand-displacement substrate | Potency, µM, most hits filed as inhibitors | 920 tested, 76% active | AID 720501, 2013
Pol eta inh-2 = qHTS for Inhibitors of Polymerase Eta: Confirmatory Assay for Cherry-picked Compounds; Pol eta primer extension, TAMRA/BHQ fluorescence, 10 min; shares compounds with Pol eta inh-1; Potency, µM, hits mostly inhibitors; 2,600 tested, 64% active
Each line names hits and unclear results; the compound was inactive in the other large screens (follow-up assays come after a bar, where shown). Shown are actives, neighbours in structure and some others; about 2.8% of the full set was active somewhere. Unless noted, calls follow the shape of the dose curve; as a rule, active = well fitted curve in the direction sought with a large enough effect; inconclusive = small, poorly fitted or top-dose-only effect, or another doubt; inactive = no such curve, though single readings can be large; an effect the other way counts as inactive or inconclusive.

O=C(Nc1cccc([N+](=O)[O-])c1)c1ccc2snnc2c1	none
Cc1ccc(S(=O)(=O)CCC(=O)Nc2cccc(C)c2)cc1	Pol iota inh inconclusive
O=[N+]([O-])c1ccc(O)c(C=NNc2ccc(S(=O)(=O)O)cc2)c1	Pol kappa inh-1 inconclusive, Pol iota inh 22.4µM, Pol eta inh-1 6.31µM (no result: Pol beta inh) | Pol kappa inh-2 21.2 | Pol eta inh-2 53.6
Cc1ccc(/C=N/Nc2ccc(C(=O)O)cc2)s1	Pol iota inh inconclusive, Pol beta inh inconclusive, Pol eta inh-1 39.8µM | Pol kappa inh-2 inconclusive | Pol eta inh-2 47.8
O=C(NC1CCCCC1)c1sc(=S)n2c1[nH]c(=O)c1ccccc12	WRN helicase inh 50.1µM, Pol beta inh 17.8µM, Pol eta inh-1 25.1µM | Pol kappa inh-2 inconclusive
O=C(O)c1ccc(Oc2ccc(S(=O)(=O)c3ccc(C(=O)O)c(C(=O)O)c3)cc2)cc1	Pol kappa inh-1 inconclusive, PI5P4K alpha inh inconclusive, Pol iota inh 28.2µM, Pol beta inh inconclusive, Pol eta inh-1 17.8µM | Pol kappa inh-2 18.9 | Pol eta inh-2 37.9
COC(=O)c1c(C(=O)OC)c(-c2ccc(Cl)c(Cl)c2)n2c1CCC2	none (no result: PI5P4K alpha inh)
COc1ccc(-c2nn(CCC(=O)O)cc2/C=C2\SC(N)=NC2=O)cc1OC	Pol kappa inh-1 inconclusive, Pol eta inh-1 10µM | Pol eta inh-2 42.6
Cc1ccc(C)c(S(=O)(=O)/N=C2\C=C(NS(=O)(=O)c3ccccc3)C(=O)c3ccccc32)c1	Pol iota inh inconclusive, Pol eta inh-1 inconclusive | Pol eta inh-2 inconclusive
COc1ccc(C2CC(=O)N3CN(Cc4ccco4)CSC3=C2C#N)cc1 (stereo not given)	Pol iota inh inconclusive, Pol beta inh inconclusive (no result: PI5P4K alpha inh)
CCc1cccc(NC(=O)CCS(=O)(=O)c2ccc(Br)cc2)c1	WRN helicase inh inconclusive, Pol beta inh 7.08µM, Pol eta inh-1 25.1µM | Pol kappa inh-2 42.3 | Pol eta inh-2 84.9
O=S(=O)(Nc1ccc(O)c(Sc2nc3ccccc3s2)c1)c1cc(Cl)ccc1Cl	Pol kappa inh-1 inconclusive, Pol iota inh inconclusive, Pol beta inh inconclusive, Pol eta inh-1 79.4µM (no result: PI5P4K alpha inh, WRN helicase inh) | Pol eta inh-2 inconclusive
Cc1c(Br)cc(C(=O)O)c(C)c1C	none
O=C(O)c1c(C(=O)O)c(-c2ccc(Cl)c(Cl)c2)n2c1CSC2	Pol iota inh inconclusive, Pol beta inh inconclusive, Pol eta inh-1 50.1µM | Pol kappa inh-2 37.7
COc1ccc(OC)c(CCNC(=O)c2ccc3c(=O)[nH]c4c(C(=O)NC(C)C)sc(=S)n4c3c2)c1	Pol eta inh-1 15.8µM | Pol eta inh-2 42.6
O=C(O)c1cc([N+](=O)[O-])ccc1-c1ccc([N+](=O)[O-])cc1C(=O)O	Pol eta inh-1 20µM (no result: Pol kappa inh-1, Pol iota inh, Pol beta inh) | Pol kappa inh-2 3.77 | Pol eta inh-2 60.1
Cc1ccc(C(=O)N/C(=C\c2ccc(Cl)cc2)C(=O)NCCN2CCOCC2)cc1	none | GALK inh confirm inactive | Redox cycling inactive | HEK293 tox inactive
COc1ccc(C2CC(=O)C(CS(=O)(=O)c3ccccc3)C(=O)C2)cc1 (stereo not given)	PI5P4K alpha inh inconclusive
O=C(NCc1ccc2c(c1)OCO2)c1cccc2c1C(=O)N(C1CCCCC1)C2	none
Cc1ccccc1NC1=C/C(=N\S(=O)(=O)c2ccc(C(=O)O)cc2)c2ccccc2C1=O	Pol iota inh 0.891µM, Pol beta inh 35.5µM, Pol eta inh-1 5.01µM | GALK inh confirm 8.41µM | Redox cycling 5.3µM | HEK293 tox 25µM
CN(C)c1ccc(/C=C/c2cnnc3ccccc23)cc1	none (no result: PI5P4K alpha inh, WRN helicase inh, Pol beta inh, Pol eta inh-1)
COc1ccc(S(=O)(=O)N(CCc2ccccc2)CC(=O)Nc2cc(C)ccc2C)cc1	none (no result: PI5P4K alpha inh, WRN helicase inh)
CCOc1ccc(NC(=O)C(C)Sc2nnc3cc(C)c4ccccc4n23)cc1 (stereo not given)	none (no result: PI5P4K alpha inh, WRN helicase inh)
O=C(NCCc1ccccc1)c1ccc2c(=O)[nH]c3c(C(=O)NCC4CCCO4)sc(=S)n3c2c1 (stereo not given)	Pol kappa inh-1 inconclusive, Pol iota inh inconclusive | GALK inh confirm 37.5µM | Redox cycling inactive | HEK293 tox inactive
COc1ccc(CNC(=O)CCS(=O)(=O)c2ccc(Br)cc2)cc1	Pol kappa inh-1 inconclusive, Pol iota inh inconclusive, Pol eta inh-1 inconclusive | Pol eta inh-2 75.7
NC(=O)c1c(NC(=O)c2ccc([N+](=O)[O-])o2)sc2c1CCCC2	none
O=C(O)c1cn[nH]c1-c1cccc([N+](=O)[O-])c1	Pol kappa inh-1 inconclusive, WRN helicase inh inconclusive, Pol iota inh 25.1µM, Pol eta inh-1 20µM | Pol eta inh-2 67.5
Cc1c(NC(=O)C(F)(F)F)ccc2nc3c(=O)n(C)c(=O)n(C)c3nc12	none (no result: PI5P4K alpha inh, WRN helicase inh)
CN(C)C(=O)C12CCC(C)(c3nc4ccccc4nc31)C2(C)C (stereo not given)	none (no result: PI5P4K alpha inh)
Cc1cc(/C=C2\SC(=S)NC2=O)c(C)n1-c1cccc(O)c1	PI5P4K alpha inh -67.7, WRN helicase inh inconclusive, Pol iota inh inconclusive, Pol beta inh 44.7µM, Pol eta inh-1 35.5µM | Pol eta inh-2 inconclusive
